Assay results as given in PubChem BioAssay (NCI).
“And” between values parts separate entries of the source, which are not always exact repeats. Equal entries are not always repeated. This is part of a sample that, as a whole, favours compounds with a hit. Of some 83,000 tested, about 20% had one in any assay.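 The endpoint reported here, percent growth, reads 100 for growth as untreated, 0 for no net growth and -100 for all cells dead.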 The source made the active and inactive calls. The calls were made as follows: active = growth percent below 10; inactive = the rest.

test system: MDA-MB-468 breast; assay: NCI-60 one-dose screen, 48 h (100 = growth as untreated, 0 = no growth, -100 = all killed); conditions: 10 µM unless noted

Compound	growth
CN1C[C@@H](c2ccc(Cl)cc2)[C@]2(NC(=S)N(c3ccc(F)c(Cl)c3)C2=O)[C@@]12C(=O)NC1C=CC(Cl)=C[C@H]12 (stereo not given in full)	48.8% (inactive)
Cc1nn(-c2ccccc2)c(N2CCOCC2)c1-c1nc2ccc([N+](=O)[O-])cc2[nH]1	94.3% (inactive)
Cc1ccc(NS(=O)(=O)c2ccccc2)c(NS(=O)(=O)c2ccccc2)c1	104% (inactive)
CN1C(=O)N(C)C2C1NN=c1s/c(=C\c3ccccc3F)c(=O)n12 (stereo not given)	11.6% (inactive)
NC1[C@H]2CN(c3cnc(C(=O)Nc4cc(F)cc5cccnc45)cn3)C[C@@H]12 (stereo not given in full)	3.36% (active)
CCCCCc1ccc(S(=O)(=O)Nc2cccc(-c3csc(NC(=O)CN4CCN(C)CC4)n3)c2)cc1	89.5% (inactive)
COc1cc(C2=NN(C(C)=O)C(c3cc(OC)c(OC)c(OC)c3)C2)ccc1O (stereo not given)	15.9% (inactive)
O=C1C(Cl)=C(Cl)C(Cl)(Cl)C(Cl)C1(Cl)Cl (stereo not given)	115% (inactive)
COc1ccc(Br)cc1NC(=O)Nc1cccc2c1ccn2Cc1ccnc(N)c1	-14.4% (active)
CCOC(=O)c1c(NC(=S)Nc2ccc([N+](=O)[O-])cc2)sc2c1CCCCC2	71.2% (inactive)
Cc1ccc(S(=O)(=O)Nn2c3c(cc(-c4nc5ccccc5s4)c2=O)CCCCCC3)cc1	110% (inactive)
CCOC(=O)c1nn(CC(O)c2ccccc2)c(NC(=O)Nc2cccc(F)c2)c1C (stereo not given)	94.6% (inactive)
CN(C)CCn1c(=O)c2ccccc2n2nc3ccccc3c12	105% (inactive)
S=C(c1cccs1)N1CCN(c2cccc(Cl)c2)CC1	85.8% (inactive)
CCCCCCNc1nc(N2CCOCC2)c2[nH]c(NCCCCCC)nc2n1	-76.7% (active)
Cn1ccnc1CN1CCSC(C(=O)Nc2ccccc2)C1 (stereo not given)	87.8% (inactive)
CCN1CCN(c2cc(C)c3cc(NC(=O)c4ccc(OC)c(OC)c4)ccc3n2)CC1	1.89% (active)
C#Cc1nc(C2=C(C)C(OC(=O)CCC(=O)O)CC2)cs1 (stereo not given)	99.6% (inactive)
COc1ccc(-c2nn(-c3cccc(NC(=O)c4cc(C(F)(F)F)cc(C(F)(F)F)c4)c3)cc2-c2ccncc2)cc1Cl	61.4% (inactive)
COc1ccc(OC)c(C(=O)c2oc3ccc(Br)cc3c2N)c1	23.6% (inactive)

Compound	growth
C[C@]12CC[C@@H]3c4ccc(O)c([N+](=O)[O-])c4CC[C@H]3[C@@H]1CC[C@@H]2NS(=O)(=O)c1cccc(Br)c1	39.8% (inactive)
Cc1[nH]c(C(=O)Nc2nc3ccc(NC(=O)CCN)cc3s2)c(Cl)c1Cl	69.4% (inactive)
COc1cc2c3c(c4c5ccccc5[nH]c4c2c(OC)c1OC)C(=O)N(O)C3=O	32.7% (inactive)
CC(=O)c1c(C)nc2ccccc2c1/C=C/c1cccc(C)c1	28.5% (inactive)
CN(C[C@H]1Cc2c(cccc2N2CCN(c3ncccn3)CC2)CN1)[C@H]1CCCc2cccnc21	37.6% (inactive)
COc1ccc(C2c3cccn3-c3ccccc3N2C(C)=O)cc1 (stereo not given)	93.9% (inactive)
CCCCCCCCCCCCCCCCCCSC1=CC(=O)C(OC)=C(OC)C1=O	105% (inactive)
N#CC(=Nc1cccc(F)c1)C1=C(O)c2ccccc2C1=O	75.2% (inactive)
N#Cc1c(NC(=O)c2ccccc2I)sc2c1CCCC2	50% (inactive)
ClCc1cccc(CSc2ncnc3c2ncn3Cc2cccc(CCl)c2)c1	-89.3% (active)
COc1ccc(C/C(C)=C(\c2ccc(Cl)cc2)c2ccc(OCCCN(C)C)cc2)cc1	59.7% (inactive)
CCCC(=O)Oc1ccc(CC)cc1	117% (inactive)
CC(=O)O[C@H]1CC[C@]2(C)[C@H]3CC=C4[C@@H]5CC(C)(C)CC[C@]5(C(=O)OCC(COC(=O)C(Cl)Cl)(COC(=O)C(Cl)Cl)NC(=O)C(Cl)Cl)CC[C@@]4(C)[C@]3(C)CC[C@H]2C1(C)C	58.7% (inactive)
O=C(NO)c1ccc(Cn2c(=O)n(-c3ccccc3)c(=O)c3ccccc32)cc1	16.9% (inactive)
CCOc1ccc(Nc2c3ccccc3nc3ccccc23)cc1	102% (inactive) and -9.77% (active)
COC(=O)C1CCc2sc3ncnc(Nc4cn[nH]c4C(=O)Nc4ccc(CN5CCN(C)CC5)cc4)c3c21 (stereo not given)	37.3% (inactive)
Cc1cc(C#Cc2ccccc2)ccc1-n1c(/C=C/c2cc(O)ccc2O)nc2ccccc2c1=O	-36.5% (active)
COc1ccc2cc(-c3nc4ccccc4s3)c(Cl)nc2c1OC	103% (inactive)
COc1cc(/C=C/CO)cc(OC)c1O[C@@H]1O[C@H](CO)[C@@H](O)[C@H](O)[C@H]1O	91.9% (inactive)
CCn1cc(C(=O)N/N=C/c2ccccc2)c(=O)c2cc(F)c(N3CCNC(C)C3)c(F)c21 (stereo not given)	30.4% (inactive)
